Hits are enriched below; roughly 4.1% of the tested compounds scored in any of these assays.
BoNT-A LC inh2: BoNT/A light chain protease inhibitors, primary screen, biochemical, flow cytometry, MLPCN library; multiplex microsphere protease substrate cleavage; inhibition, % at 10 µM; actives 0.17% (n = 360,000); AID 588499, 2011; note: plate controls were buffer without enzyme for full effect and enzyme alone for no effect
Anthrax LF inh2: Bacillus anthracis LF protease inhibitors, primary screen, biochemical, multiplex microsphere, MLPCN library; multiplex microsphere protease cleavage assay; Lethal factor (Bacillus anthracis), P15917; actives 0.12% (n = 360,000); inhibition, % at 10 µM; note: plate controls were buffer without enzyme for full effect and enzyme alone for no effect
BoNT F protease: BoNT/F light chain protease inhibitors, primary screen, biochemical, flow cytometry, MLPCN library; Botulinum neurotoxin type F light chain protease (Clostridium botulinum); Multiplex microsphere protease cleavage assay; inhibition, % at 10 µM; actives 0.22% (n = 360,000); AID 588497, 2011; in the data active = inhibition above about 35%, passing the limit was not always enough; inconclusive = no clear call, values can overlap the other calls; note: plate controls were buffer without enzyme for full effect and enzyme alone for no effect
MazEF act: activators of E. coli MazEF toxin-antitoxin RNase, primary screen, biochemical, fluorescence, uHTS | Endoribonuclease toxin MazF (Escherichia coli (strain K12)), P0AE70 | FAM/BHQ RNA-DNA oligo cleavage fluorescence, 5 h | activation, % at 20 µM | actives 0.32% (n = 350,000) | AID 504720, 2011; in the data active = activation above about 50%
Target sequence (P0AE70 whole entry, looked up): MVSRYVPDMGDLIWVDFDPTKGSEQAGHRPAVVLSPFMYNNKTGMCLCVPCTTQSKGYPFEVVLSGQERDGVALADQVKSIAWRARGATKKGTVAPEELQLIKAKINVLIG
DUSP3 inh: VHR1 phosphatase inhibitors, primary screen, biochemical, absorbance, uHTS; Dual specificity protein phosphatase 3 (Homo sapiens), P51452; recombinant VHR phosphatase, pNPP absorbance; inhibition, % at 13.3 µM; actives 0.52% (n = 290,000); AID 1654, 2009; in the data active = inhibition above about 50%
Target sequence (P51452 whole entry, looked up): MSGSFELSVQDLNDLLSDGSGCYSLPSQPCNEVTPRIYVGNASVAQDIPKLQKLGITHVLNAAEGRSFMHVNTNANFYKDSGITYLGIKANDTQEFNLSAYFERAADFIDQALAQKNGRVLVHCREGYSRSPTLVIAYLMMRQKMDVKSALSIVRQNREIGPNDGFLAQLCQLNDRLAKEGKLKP
Autofluor counter: counter-screen for toxin protease inhibitors: compound fluorescence; compound autofluorescence counterscreen, microsphere flow cytometry; hits give high values; AID 624483; actives 3.1% (n = 360,000); fluorescence intensity (no concentration beside the values); in the data active = fluorescence intensity above about 16000; inconclusive = no clear call, values can overlap the other calls
* = called active by the depositor; ? = inconclusive; / = no result given. Cut-off read from the data, not from the text of the source, unless noted: active = inhibition above about 30%; inconclusive = no clear call, values can overlap the other calls; inactive = below that.

SMILES	BoNT-A LC inh2	Anthrax LF inh2	BoNT F protease	MazEF act	DUSP3 inh	Autofluor counter
c1ccc2c(c1)oc1c(NCCCn3ccnc3)ncnc12	0	-3	2	8	55*	2810
COc1cccc(NC(=O)C2CCC2)c1	0	-4	-5	-7	/	3604
Nc1c(C(O)(C(F)(F)F)C(F)(F)F)ccc2ccccc12	-4	-7	-7	-10	21	17206*
CNc1c(NS(=O)(=O)c2ccc3c(c2)CCCC3)c(=O)oc2ccccc12	-2	8	-15	4	-12	2938
Cc1ccc(C(=O)NC(C)C(c2cccs2)N2CCCC2)s1 (stereo not drawn)	-2	-2	-5	11	13	7061
CC(=O)Nc1ccc(NC(=O)CSc2nc(=O)n3cccc(C)c3n2)cc1	3	?	14	-4	/	?
O=C(NCCNC(=O)c1ccccn1)c1ccccc1	0	-1	-2	6	-14	5626
O=C(c1cnc2n(c1=O)CCS2)N1CCCc2ccccc21	3	1	4	2	30	22039*
Cc1cc2nc(SCC(=O)Nc3nonc3C)c3c(c2cc1C)CCCC3	?	0	3	48	14	22694*
CCCCc1ccc(-c2csc(/C(C#N)=C/c3ccco3)n2)cc1	0	-6	-15	-15	10	2816
O=C(NN=C1CCN(Cc2ccccc2)CC1)c1ccccc1O	-1	-2	-10	12	-2	5493
COC(=O)c1ccccc1NC(=O)C(=O)NCc1ccncc1	0	-1	-1	0	56*	2027
Cc1ccc(C2C(C#N)=C(N)SC(N)=C2C#N)c(C)c1	40*	28	71*	-404	-12	7929
O=C(COC(=O)/C=C/c1cc(Br)ccc1F)Nc1ccc2[nH]c(=O)[nH]c2c1	-4	-4	-17	-12	/	7613
Nc1c(C(=O)Nc2ccccc2)sc2nc3c(c(-c4ccco4)c12)CCC3	6	0	4	87*	10	3453
O=C(O)CN1C(=O)CSc2ccccc21	0	0	0	2	10	9223
COc1ccc(NC(=O)c2ccc(N3C(=O)C4CC=C(Cl)CC4C3=O)cc2)cc1 (stereo not drawn)	-3	11	?	-31	56*	3972
COc1ccc(NC(=O)n2ncc3c(C)cccc32)cc1	-2	-5	4	-7	44	3614
CCOc1ccc2nc(SCC(=O)NC(=O)NCc3ccco3)sc2c1	0	-3	-6	-12	19	2969
CC(=O)NCCn1c(C)cc2ccccc21	8	21	2	-3	-17	5295
O=C(Nc1ccc(F)cc1)N1CCC(c2nc3c(nnn3Cc3cccc(Cl)c3)c(=O)[nH]2)CC1	-5	-2	-10	-13	19	25569*
Cc1c(C(=O)N2CCN(C)CC2)oc2c1C(=O)CC(C)(C)C2	4	-6	5	1	-9	21465*
COc1ccc(C(=O)CC(=O)Nc2ccc([N+](=O)[O-])cc2)cc1	-1	9	-19	-21	-11	3498
CN(Cc1cccs1)C(=O)CNC(=O)c1ccco1	0	-9	3	-4	14	5313
CN1C2CCC1/C(=C\c1ccc(F)cc1)C(=O)/C2=C/c1ccc(F)cc1	-2	-6	-5	12	17	6967
SMILES	BoNT-A LC inh2	Anthrax LF inh2	BoNT F protease	MazEF act	DUSP3 inh	Autofluor counter
CC(c1ccccc1)n1c(N2CCNCC2)nc2c1c(=O)[nH]c(=O)n2C (stereo not drawn)	-4	-8	?	11	56*	3133
Cc1ccc(C(=O)N2CCSCC2)cc1	1	-3	0	1	16	20353*
Cc1ccc(CNc2ncccc2-c2nc3cc(Cl)ccc3o2)cc1	1	0	0	-7	-13	22598*
CCC(=O)Nc1c(C)c(CC)nc2ccccc12	-3	-8	-2	-18	14	16775*
COc1ccc(-n2nc(C(=O)NCC(=O)N3CC(C)CC(C)C3)c3ccccc3c2=O)cc1OC (stereo not drawn)	0	-3	4	8	35	5609
C=CCN(C(=O)Nc1ccc(F)cc1)C1CC(=O)N(c2ccc(OC)cc2)C1=O (stereo not drawn)	4	-6	3	6	-19	21431*
COc1ccccc1C(=O)COC(=O)Cc1ccccc1F	0	-2	-8	7	/	3830
Cc1ccc(-n2c(C)cc(/C=N/NC(=O)c3ccc(CN4CCOCC4)cc3)c2C)cc1	2	-3	-1	-2	10	19963*
CC(=O)c1ccc(OCC(O)CN2CCN(c3ccc(F)cc3)CC2)cc1 (stereo not drawn)	-2	-6	?	10	22	3899
C=CCC[C@H](Cc1ccc(F)cc1)C(=O)OC[C@@H](NC(=O)[C@@H](CC=C)CC(=O)N(CCO)Cc1ccccc1)C(C)(C)C	0	-13	3	-8	/	3024
CC1CSc2ccccc2NC1=S (stereo not drawn)	0	-6	-2	8	31	16476*
CC(C)Oc1cccc(C(=O)NC(=S)Nc2ccc(Cl)c(C(=O)O)c2)c1	-1	-2	1	-2	17	23433*
O=C(O)C1C(c2ccccc2)C(C(=O)OCCCO)C1c1ccccc1 (stereo not drawn)	0	-2	-2	11	0	22890*
O=Cc1ccc(OC(=O)/C=C/c2ccccc2)cc1	-2	2	-33	6	-5	4391
O=C1/C(=C/c2cccnc2)Oc2cc(OS(=O)(=O)c3ccc(Cl)cc3)ccc21	4	2	6	14	-32	21029*
CC(C)(C)NS(=O)(=O)c1ccc(NC(=S)NC(=O)C2CC2)cc1	0	2	9	1	0	6288
Cc1occc1-c1nc(-c2ccccn2)no1	0	-4	?	2	15	3815
CC(C)CN1C(=O)c2ccc(NC(=O)c3cccs3)cc2C1=O	?	0	-1	7	17	24092*
CSc1ncccc1C(=O)NC1CCCCCCC1	1	-3	-30	-10	5	2939
Cc1ccc(Oc2cnc3ccccc3n2)cc1	?	-4	-2	-7	7	20600*
Cc1cc(/C=C2/C(=O)NC(=O)N(c3ccc(Br)cc3)C2=O)c(C)n1C	/	/	/	20	4	/
CC(=O)c1c(C(C)=O)c(C)n(NC(=O)c2ccccc2O)c1C	?	2	4	1	34	20975*
O=C(CN1C(=O)C(=O)N(C2CCCC2)C1=O)Nc1ccc(Cl)cc1C(F)(F)F	0	8	3	0	/	3781
